Experimental data from PubChem BioAssay (NCATS).
Results filed as inconclusive are left out. Unmarked numbers belong to inactive results. Activity calls are given as the source filed them. The call rests on the fitted dose curve; in most records, active means well fitted cell-killing curve with a large enough effect; inconclusive means small, poorly fitted or top-dose-only effect, or effect the other way; inactive means flat fitted curve, though single readings scatter.

These compounds were tested on HeLa (assay: Primary qHTS to identify gynecologic anti-cancer compounds using libraries of approved drugs and bioactive compounds (AID 1345084; further: nearly all actives have a fitted effect of over 55% in size)). Details: Gynecologic cancer cell panel viability, ATPlite luminescence, 48 h; series mostly up to 57.5 µM; activity change, negative = cytotoxicity: at the top concentration.
Description: National Center for Advancing Translational Sciences [NCATS] Assay Overview: Chemotherapeutic drug responses vary from cancer to cancer and from patient to patient. These variations could be caused by a number of factors including patient genomic background, tumor mutations, tumor heterogeneity, and aspects of drug treatment. Chemotherapeutic drug resistance is also a common issue and can lead to ineffective treatment and patient death. Here we have profiled the cell killing effects of thousands of compounds to characterize the responses in three gynecological cancers, identify cancer-selective compounds, and understand the diversity of responses to these compounds from pan-cancer suppressors to single cell line selective compounds. In this assay, we screened a 7,914 compound drug library that included approved drug and bioactive compounds in six ovarian, three cervical, and […] placental cancer cell lines using the ATPlite assay for cell viability. […] The cervical cancer cell lines included HeLa, Ca Ski, and C-33 A. The placental cancer cell lines included JEG-3. HEK 293T cells were used as the control cell line to determine the selectivity index. ATPlite is a luminescence based assay reliant on the conversion of a luciferase substrate to light in the presence of ATP. As a cytotoxic compound will suppress growth and decrease the number of cells, the concentration of ATP will decrease, and less light signal will be detected in the well.
Assay Protocol Summary: 1,000 cells in 4 uL of media were dispensed into white, solid bottom 1536-well plates using a Multidrop Combi (Thermo Scientific). The Assay plates were incubated for 16 hours at 37 C with 5% CO2 in assay plates, followed by the addition of 23 nL of DMSO or drug dissolved in DMSO. Each compound was assayed in five concentrations (0.092, 0.46, 2.3, 11.5, and 57.5 uM), using the automated Wako 1536 Pin Tool workstation and incubated at 37 C with 5% CO2 48 hours. 4 uL of ATPlite, the ATP monitoring reagent, was then added to the each well of the assay plates using the Multidrop Combi reagent dispenser followed by incubation for 15 minutes at room temperature. The resulting luminescence was measured using the ViewLux plate reader.
On the % scale 0 is the no-effect control and ±100 the full control effect; potency means the concentration at half of the fitted maximal effect.

Point of comparison: `NC(=O)c1cn(Cc2c(F)cccc2F)nn1`, “activity change, negative = cytotoxicity” value 8.18%. Against it:
- Cc1nc2c([nH]1)c(=O)n(C)c(=O)n2Cc1ccco1 — lower, 7.23%
- OC(CCN1CCCCC1)(c1ccccc1)C1CCCCC1 (stereo not given) — lower, 3.03%
- COc1cc(C(=O)OCCCN2CCCN(CCCOC(=O)c3cc(OC)c(OC)c(OC)c3)CC2)cc(OC)c1OC — lower, -29%
- NC(N)=NC(=O)Cc1c(Cl)cccc1Cl — lower, 0.67%
- CCN(CC)CCNC(=O)c1ccc(NC(C)=O)cc1 — lower, -0.511%
- COCCOC(=O)C1=C(C)NC(C)=C(C(=O)OC(C)C)C1c1cccc([N+](=O)[O-])c1 (stereo not given) — lower, -3.02%
- CN1C(=O)CC[C@H]1c1cccnc1 — higher, 8.56%
- CCCCCCCC/C=C\CCCCCCCC(=O)NCc1ccc(O)c(OC)c1 — lower, -10.2%
- CN(C)C(=O)Oc1cccc([N+](C)(C)C)c1 — lower, -2.76%
- NC(=O)c1ncn([C@@H]2O[C@H](CO)[C@@H](O)[C@H]2O)c1O — lower, -5.14%
- c1cnc(N2CCN(Cc3ccc4c(c3)OCO4)CC2)nc1 — lower, 6.11%
- CC(=O)OCC1=C(C(=O)O)N2C(=O)[C@@H](NC(=O)Cc3cccs3)[C@H]2SC1 — lower, 5.97%
- CCOC(=O)c1cnc2c(cnn2CC)c1NN=C(C)C — higher, 16.3%
- COCCc1ccc(OCC(O)CNC(C)C)cc1 (stereo not given) — lower, -22.1%
- CCCN(CCC)C(=O)C(CCC(=O)O)NC(=O)c1ccccc1 (stereo not given) — higher, 11.2%
- O=C(CCNNC(=O)c1ccncc1)NCc1ccccc1 — lower, -1.46%
- O=c1[nH]c(=O)n([C@H]2C[C@H](O)[C@@H](CO)O2)cc1Br — lower, -14.5%
- COCC(=O)O[C@]1(CCN(C)CCCc2nc3ccccc3[nH]2)CCc2cc(F)ccc2[C@@H]1C(C)C — lower, -4.28%
- CN(C)CCN(Cc1cccs1)c1ccccn1 — lower, 2.58%
- CCCCNc1ccc(C(=O)OCCN(C)C)cc1 — higher, 8.44%
- CC(=O)[C@@]1(O)CC[C@H]2[C@@H]3CCC4=CC(=O)CC[C@]4(C)[C@H]3CC[C@@]21C — lower, -4.67%
- CC(C)(C)c1ccc(C(=O)CCCN2CCC(OC(c3ccccc3)c3ccccc3)CC2)cc1 — lower, -4.21%
- CC(=O)OC(C)C[N+](C)(C)C (stereo not given) — lower, 0.132%
- Cc1nnc(SCC2=C(C(=O)O)N3C(=O)[C@@H](NC(=O)Cn4cnnn4)[C@H]3SC2)s1 — lower, 5.27%
- NC(N)=N/N=C/c1c(Cl)cccc1Cl — lower, -19.3%
- Nc1c2c(nc3ccccc13)CCCC2O (stereo not given) — lower, -4.45%
- Cc1ccc(/C(=C\CN2CCCC2)c2ccccn2)cc1 — lower, -1.51%
- CCN(CC)CCOCCOC(=O)C1(c2ccccc2)CCCC1 — lower, -2.01%
- CNCCC(Oc1ccccc1OC)c1ccccc1 (stereo not given) — lower, 5.35%
- CCn1nc(C(=O)O)c(=O)c2cc3c(cc21)OCO3 — higher, 20.5%
- COC(=O)[C@@H](N)Cc1ccc(O)c(O)c1 — lower, -0.342%
- CO[C@@]1(NC(=O)CSCC#N)C(=O)N2C(C(=O)O)=C(CSc3nnnn3C)CS[C@@H]21 — lower, -0.246%
- COc1ccc([C@@H]2Sc3ccccc3N(CCN(C)C)C(=O)[C@@H]2OC(C)=O)cc1 — lower, -17.7%
- CN(C(=O)CCCOc1ccc2[nH]c(=O)ccc2c1)C1CCCCC1 — lower, -16.3%

With `COC(=O)[C@H]1[C@H]2C[C@@H]3c4[nH]c5cc(OC)ccc5c4CCN3C[C@H]2C[C@@H](OC(=O)c2cc(OC)c(OC)c(OC)c2)[C@@H]1OC` the Potency was “inactive”.
With `C[n+]1cc2c3c(ccc2c2ccc4cc5c(cc4c21)OCO5)OCO3` the Potency was 8.91 µM (active).
`CC(=O)[C@]1(O)Cc2c(O)c3c(c(O)c2[C@@H](O[C@H]2C[C@H](N)[C@H](O)[C@H](C)O2)C1)C(=O)c1ccccc1C3=O` was tested, and the Potency was 7.08 µM (active).

Point of comparison: `N[C@@H](COP(=O)(O)O)C(=O)O`, “activity change, negative = cytotoxicity” value -0.57% [at 25.3 µM]. Against it:
- O=C(O)CN(CCN(CC(=O)O)CC(=O)O)CCN(CC(=O)O)CC(=O)O — higher, 16.5% [at 25.3 µM]
